Compound activity as filed in PubChem BioAssay.
In the library only some 1.5% were active in any assay of this set; here they are far more common.
APE1 inh = blocks human APE1 abasic DNA cleavage. P27695. recombinant APE1, TAMRA/BHQ-2 abasic DNA cleavage fluorescence. Potency, µM (titrated, usually from 65.8 µM), hits mostly inhibitors. hit rate 0.35% among 350,000; note: nearly all actives have a fitted effect of over 55% in size
Target sequence (P27695 whole entry, looked up): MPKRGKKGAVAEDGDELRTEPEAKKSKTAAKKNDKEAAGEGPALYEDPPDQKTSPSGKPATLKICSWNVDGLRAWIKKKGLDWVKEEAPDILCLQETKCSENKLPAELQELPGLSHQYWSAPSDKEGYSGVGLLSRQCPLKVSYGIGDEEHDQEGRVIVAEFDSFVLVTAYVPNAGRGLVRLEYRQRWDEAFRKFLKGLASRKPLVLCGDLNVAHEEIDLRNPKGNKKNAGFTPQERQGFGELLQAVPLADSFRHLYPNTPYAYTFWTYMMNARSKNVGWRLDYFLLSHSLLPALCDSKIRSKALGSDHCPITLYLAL
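APE1 at 0.75 nM final was preincubated with compound 15 min at room temperature, then 50 nM double-stranded THF abasic-site substrate (5'-TAMRA/3'-BHQ-2) was added. Fluorescence (ex 525/em 598 nm) was read kinetically; third-minus-first read gave activity.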
FEN1 inhibitor = human FEN1 inhibition | P39748 | Recombinant FEN1 flap cleavage, fluorescence, 15 min | Potency, µM (doses to about 114 µM), actives largely listed as inhibitors | hit rate 0.35% among 390,000 | AID 588795; note: nearly all actives have a fitted effect of over 65% in size
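Compounds are tested as a concentration series against 10 nM FEN1; after a 15 min room-temperature preincubation, 50 nM substrate starts cleavage, with plate reads at 0 and 15 min. Normalized responses are fitted by a Hill equation.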
GCN5L2 inh = GCN5L2 (KAT2A) acetyltransferase inhibition. Potency, µM (highest dose often 58.9 µM), actives largely listed as inhibitors. Q92830. hit rate 0.21% among 390,000. GCN5L2 HAT assay, ThioGlo1 CoA-SH fluorescence
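qHTS, 1536-well. 20nM enzyme, pH 7.5 HEPES/EDTA/Tween-20 buffer; 15 min compound preinc., RT. Start: 75uM H3(1-25), 70uM AcCoA, 50uM ThioGlo1. Read Ex340/Em540 at t=0 (autofluorescence flag) and t=20 min.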
BLM inh = inhibitors of human Bloom syndrome helicase BLM | P54132 | recombinant BLM DNA unwinding, fluorescence dequenching | Potency, µM (titrated, usually from 56.1 µM), hits mostly inhibitors | hit rate 0.2% among 350,000 | AID 2528; note: nearly all actives have a fitted effect of over 35% in size
PI5P4Ka inh = inhibitors of human PI5P4K alpha | P48426 | PI5P4Kalpha enzyme, ADP-Glo luminescence, 60 min; stronger effect = lower value | max response, % | hit rate 1.2% among 330,000; active = max response of -50% or lower; inconclusive = between -30% and -50%; inactive = -30% or higher; note: value at the top dose of about 77 µM
Target sequence (P48426 whole entry, looked up): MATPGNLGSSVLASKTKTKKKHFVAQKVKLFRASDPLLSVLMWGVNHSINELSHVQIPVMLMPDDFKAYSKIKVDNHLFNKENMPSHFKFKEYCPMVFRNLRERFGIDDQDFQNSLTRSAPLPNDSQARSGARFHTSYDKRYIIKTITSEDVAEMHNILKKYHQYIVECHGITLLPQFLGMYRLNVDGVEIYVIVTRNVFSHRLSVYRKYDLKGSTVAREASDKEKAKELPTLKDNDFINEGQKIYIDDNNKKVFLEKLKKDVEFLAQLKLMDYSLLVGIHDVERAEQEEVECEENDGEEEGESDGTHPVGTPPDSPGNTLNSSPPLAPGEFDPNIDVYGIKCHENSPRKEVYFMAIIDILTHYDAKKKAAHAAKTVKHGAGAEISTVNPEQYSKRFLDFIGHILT
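Reactions run in 0.038 M HEPES pH 7.4, 0.28 mM EGTA, 0.1% CHAPS and 5% DMSO, with PI5P4Kalpha, substrate, compound and 5 microM ATP final, one hour at room temperature. Readout is ADP-Glo luminescence.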
RECQ1 helicase = inhibitors of human RECQ1 DNA helicase; P46063; RECQ1 DNA unwinding, red fluorescence kinetic read; hit rate 0.54% among 240,000; Potency, µM (top dose mostly 57.3 µM), usual class: inhibitors; AID 2549; note: nearly all actives have a fitted effect of over 30% in size
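50 nM RECQ1T1 preincubated 15 min with compound in Tris pH 8.0 buffer with MgCl2, DTT, Tween-20 and 2.5 ug/ml poly(dI-dC); started with 200 nM TAMRA/BHQ-2 forked duplex and 2 mM ATP. Unwinding read as fluorescence (525/598 nm), two reads 2 h apart.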
Large screens that a line does not name were inactive; ! = a repeat was not active. Unless noted, calls come from the whole dose curve; as a rule, active = well fitted curve in the direction sought with a large enough effect; inconclusive = small, poorly fitted or top-dose-only effect, or another doubt; inactive = no such curve, though single readings can be large; an effect the other way counts as inactive or inconclusive.

Cc1cc(C)cc(-n2c(C)cc(/C=C3\C(=O)NC(=O)N(C)C3=O)c2C)c1	none
CN1C(=O)/C(=C/c2cccn2-c2ccc3ccccc3c2)C(=O)NC1=S	FEN1 inhibitor inconclusive, PI5P4Ka inh -78, RECQ1 helicase inconclusive
O=C1C(Cl)=CC(=Nc2ccc(O)cc2)C=C1Cl	APE1 inh inconclusive, FEN1 inhibitor inconclusive, PI5P4Ka inh -98
Cc1ccnc(-n2c(C)cc(C=C3C(=O)N(C)C(=S)N(C)C3=O)c2C)c1	PI5P4Ka inh inconclusive, RECQ1 helicase 40µM
COc1ccc(-n2c(O)c(/C=C/C=Nc3ccccc3)c(=O)[nH]c2=O)cc1	BLM inh 28µM, RECQ1 helicase inconclusive
CCOc1ccc2nc(NC(=O)c3cccn(Cc4ccccc4C)c3=O)sc2c1	none (no result: APE1 inh, PI5P4Ka inh, RECQ1 helicase)
CCOc1ccc2nc(N=Nc3c(O)[nH]c(=O)[nH]c3=O)sc2c1	PI5P4Ka inh -86
COc1cccc2c1C(=O)c1c(O)c3c(c(O)c1C2=O)C[C@@](O)(C(=O)CO)C[C@@H]3O[C@H]1C[C@H](N)[C@H](OC2CCCCO2)[C@H](C)O1 (some centres not stated)	FEN1 inhibitor 18µM, GCN5L2 inh inconclusive, BLM inh inconclusive (no result: APE1 inh, PI5P4Ka inh, RECQ1 helicase)
C=CCCC#N	none (no result: FEN1 inhibitor, GCN5L2 inh, BLM inh, PI5P4Ka inh)
CC(C)c1ccc(N=Nc2c(O)[nH]c(=O)[nH]c2=O)cc1	none
O=C(c1ccccc1)c1ccc(N=Nc2c(O)[nH]c(=O)[nH]c2=O)cc1	BLM inh inconclusive
C/C(=N\Nc1cccc2ccccc12)c1c(O)n(Cc2ccccc2)c(=O)[nH]c1=O	PI5P4Ka inh -55
COC(=O)C1=Nc2ccccc2/C1=C\c1c(O)n(C)c(=O)n(C)c1=O	PI5P4Ka inh -70
CCOc1ccc2nc(N=Nc3c(O)[nH]c(=S)[nH]c3=O)sc2c1	APE1 inh inconclusive, FEN1 inhibitor inconclusive, PI5P4Ka inh -80
Clc1ccc(C(Cl)(Cl)Cl)cc1Cl	none (no result: FEN1 inhibitor, GCN5L2 inh, BLM inh, PI5P4Ka inh)
CCCCCCCC(=O)Cl	none (no result: FEN1 inhibitor, GCN5L2 inh, BLM inh, PI5P4Ka inh)
CN(C)C1C(=O)C(C(N)=O)C(=O)C2(O)C(=O)C3C(=O)c4c(O)cccc4C(C)(O)C3C(O)C12 (configuration not stated)	GCN5L2 inh 10µM (no result: APE1 inh, FEN1 inhibitor, PI5P4Ka inh)
CC(C)c1ccc(N2C(=O)NC(=O)/C(=C\C=C\c3ccco3)C2=O)cc1	APE1 inh inconclusive, FEN1 inhibitor inconclusive, GCN5L2 inh inconclusive, BLM inh inconclusive, PI5P4Ka inh -69, RECQ1 helicase 16µM
c1ccc2c(c1)[IH]c1ccccc1-2	FEN1 inhibitor 50µM (no result: APE1 inh, GCN5L2 inh, BLM inh, RECQ1 helicase)
C/C(=C/CCC(C)[C@H]1CC[C@@]2(C)C3=C(CC[C@]12C)[C@@]1(C)CCC(=O)C(C)(C)[C@@H]1CC3)C(=O)O (some centres not stated)	FEN1 inhibitor 50µM, GCN5L2 inh inconclusive, BLM inh 25µM
CC(C)n1c(O)c(C2c3cc(Cl)ccc3Oc3[nH]c(=O)n(C(C)C)c(=O)c32)c(=O)[nH]c1=O (configuration not stated)	GCN5L2 inh 28µM, PI5P4Ka inh inconclusive
O=C1NC(=O)N(c2ccccc2F)C(=O)/C1=C/c1ccc(Sc2nc3ccccc3[nH]2)o1	APE1 inh inconclusive, FEN1 inhibitor inconclusive, GCN5L2 inh inconclusive, PI5P4Ka inh -86, RECQ1 helicase inconclusive
C[C@]12O[C@H](C[C@]1(O)CO)n1c3ccccc3c3c4c(c5c6ccccc6n2c5c31)CNC4=O	GCN5L2 inh inconclusive (no result: APE1 inh, FEN1 inhibitor, PI5P4Ka inh, RECQ1 helicase)
COC(=O)C1=Nc2ccccc2/C1=C\c1c(O)n(-c2ccc(Br)cc2)c(=O)[nH]c1=O	PI5P4Ka inh -102
O=C1NC(=S)NC(=O)C1=Cc1ccc2c(c1)CCN2CCCCl	APE1 inh 18µM, FEN1 inhibitor inconclusive, BLM inh 16µM, PI5P4Ka inh -92, RECQ1 helicase inconclusive
CCC1CN2CCc3cc(OC)c(OC)cc3C2CC1CC1NCCc2cc(OC)c(OC)cc21 (configuration not stated)	none (no result: FEN1 inhibitor, PI5P4Ka inh)
Cc1ccc(-c2nc3ccccc3c(=O)n2-c2cc(C)ccn2)cc1	none (no result: PI5P4Ka inh)
CN(C)[C@@H]1C(=O)C(C(N)=O)=C(O)[C@@]2(O)C(=O)C3=C(O)c4c(O)cccc4[C@@](C)(O)C3C[C@@H]12 (some centres not stated)	FEN1 inhibitor inconclusive (no result: BLM inh, RECQ1 helicase)
CN(C)C1CSSSC1	none (no result: FEN1 inhibitor, PI5P4Ka inh)
Cc1cc(C=C2C(=O)N(C)C(=S)N(C)C2=O)c(C)n1-c1ccncc1	FEN1 inhibitor inconclusive, PI5P4Ka inh inconclusive, RECQ1 helicase 25µM
C=C/C(=C/C(=O)C[C@H](C)C[C@@H](C)CC[C@H](O)[C@H](C)C(=O)C[C@@H](O)[C@H](C)[C@@H](C)OC(=O)C[C@@H](O)C1=C(C)C(=O)OC1=O)CC	GCN5L2 inh 3.2µM (no result: FEN1 inhibitor, PI5P4Ka inh)
COc1ccc2c(c1)[nH]c1c(C)nccc12	APE1 inh 7.9µM!, FEN1 inhibitor inconclusive, GCN5L2 inh inconclusive
CN=C=O	none (no result: FEN1 inhibitor, GCN5L2 inh, BLM inh, PI5P4Ka inh)
Cl.Cl.Cl.Cl.Cl.Cl.N.N.N.N.NNNNN.NNNNN.O.O.[Ru].[Ru].[Ru]	GCN5L2 inh inconclusive, BLM inh 25µM, RECQ1 helicase 13µM (no result: FEN1 inhibitor, PI5P4Ka inh)
O=c1[nH]c(=S)[nH]c(O)c1N=Nc1ccc(SC(F)F)cc1	PI5P4Ka inh -57
CN(C)c1ccc(N(C)C)cc1	APE1 inh inconclusive (no result: FEN1 inhibitor, GCN5L2 inh, BLM inh, PI5P4Ka inh)
O=c1[nH]c(=S)[nH]c(O)c1N=Nc1ccc(S(=O)(=O)N2CCc3ccccc32)cc1	PI5P4Ka inh -58
CNC[C@H](O)c1ccc(OC(=O)C(C)(C)C)c(OC(=O)C(C)(C)C)c1	GCN5L2 inh inconclusive (no result: APE1 inh, FEN1 inhibitor, PI5P4Ka inh)
C/C(=N\NC(=O)c1ccccc1)c1c(O)n(Cc2ccccc2)c(=O)[nH]c1=O	GCN5L2 inh inconclusive, PI5P4Ka inh -68
O=C(O)C(Cl)(Cl)Br	none (no result: FEN1 inhibitor, GCN5L2 inh, BLM inh, PI5P4Ka inh)
